Source: PubChem
The full list was thinned out, with hits kept by preference.
HIV RNase H inh-1: blocks HIV-1 RNase H cleavage of RNA/DNA duplex; P04585; RT-RNase H RNA/DNA duplex cleavage, fluorescence; inhibition, % at 10 µM; hit rate 1.9% among 65,000; AID 565; in the data active = inhibition above about 50%
RmlC RmlD mix: inhibitors of RmlC and RmlD coupled enzymes; RmlC/RmlD coupled enzyme inhibition, 384-well mixture HTS; inhibition, % at 5.5 µM; hit rate 0.39% among 110,000; in the data active = inhibition above about 30%, passing the limit was not always enough; inconclusive = no clear call, values can overlap the other calls
HIV RNase H inh-2: confirmation of HIV-1 reverse transcriptase RNase H inhibitors; hit rate 39% among 1,000; inhibition, % at 10 µM; Recombinant RT RNase H, fluorescent RNA/DNA duplex cleavage; shares compounds with HIV RNase H inh-1; in the data active = inhibition above about 48%; inconclusive = no clear call, values can overlap the other calls
Numbers without * were called inactive; ? = inconclusive; · = not tested or not shown.

SMILES	HIV RNase H inh-1	RmlC RmlD mix	HIV RNase H inh-2
COc1ccc(NCc2nnc(SCC(=O)c3ccc(OC)cc3)o2)cc1	·	-1	·
COc1ccc(C2=NO[C@@H]3C(=O)N(c4cccc(C)c4C)C(=O)[C@H]23)cc1OC	6	6	·
CCOC(=O)c1c(C2COc3ccccc3O2)csc1NC(=O)c1ccco1 (configuration not stated)	97*	-33	54*
CC(C)CCNC(=O)CN(Cc1cccs1)C(=O)CCC(=O)Nc1nccs1	·	-21	·
COC(=O)C1N[C@@H]([C@@H](NC(=O)COc2ccccc2)C(=O)NCc2ccc(OC)cc2)SC1(C)C (some centres not stated)	·	4	·
COc1ccccc1C(=O)NCCCN1CCCC1=O	-10	-11	·
COC(=O)c1ccc(NC(=O)CSc2nccn2CCc2ccccc2)cc1	·	8	·
Cc1ccc(N(CC(O)CON=C2c3ccccc3-c3ccccc32)S(C)(=O)=O)cc1 (configuration not stated)	·	-15	·
CCC(CC)c1nc(NCCC(=O)O)c2ccccc2n1	76*	8	40
Cc1ccc(N(CC(=O)Nc2cccc(C)c2)S(=O)(=O)c2cccc3nonc23)cc1	67*	10	-3
CCC(Oc1ccccc1)C(=O)Nc1ccc(-c2nnc(-c3ccco3)o2)cc1 (configuration not stated)	11	-20	·
CCC(CC)c1nnc(NC(=O)c2c(-c3ccccc3)noc2C)s1	84*	-12	28
CCCOc1ccc2c(C)c(CC(=O)OC)c(=O)oc2c1	-10	-9	·
Cc1ccc(-c2nc3s/c(=C\c4ccco4)c(=O)n3n2)cc1	-15	0	·
COCCOc1ccc(C(F)(F)F)cc1Nc1nc2ccccc2o1	56*	9	47
CCCn1c2c(c(O)c(C(=O)Nc3nc(C)cs3)c1=O)CCCC2	-1	12	·
CC(=O)c1sc(N2C(=O)c3oc4ccccc4c(=O)c3C2c2ccc(C)o2)nc1C (configuration not stated)	71*	·	?
CCC(C)c1ccc(O)c(NC(=O)c2cncc(Br)c2)c1 (configuration not stated)	3	-17	·
O=C(CSc1nc2sc3c(c2c(=O)n1-c1ccccc1)CCCC3)NCc1ccco1	62*	·	53*
Cc1oncc1C(=S)Nc1ccccc1	74*	-13	25
COc1ccc(-c2c(C#N)c(SCC(=O)Nc3ccccc3)nc3c2CCCC3)cc1	·	-11	·
COc1ccc(N2CCn3c2nc2c3c(=O)n(CCCc3ccccc3)c(=O)n2C)c(OC)c1	-10	9	·
O=C1C[C@@H](c2ccc(O[C@@H]3O[C@H](CO)[C@@H](O)[C@H](O)[C@H]3O)cc2)Oc2cc(O)ccc21	·	-14	·
O=C(Nc1cccnc1)c1c(O)c2c(n(Cc3ccccc3)c1=O)CCCC2	68*	-12	?
c1ccc(N2CCN(c3nc4cc5c(cc4s3)OCO5)CC2)cc1	76*	13	76*
SMILES	HIV RNase H inh-1	RmlC RmlD mix	HIV RNase H inh-2
CC(C)CN1CCC(=O)N(CCSc2ccc(Br)cc2)CC1	·	-7	·
COCCNC(=O)C1(C(F)(F)F)CC(CCCO)CCCO1 (configuration not stated)	·	-1	·
Cc1cccn2c(=O)c3cc(C(=O)N4CCN(C(=O)c5ccco5)CC4)n(C)c3nc12	-5	·	·
O=C(c1ccc2c(c1)OCO2)N(Cc1ccco1)C1(C(=O)NC2CCCCC2)CCCCC1	·	2	·
Cc1ccc(N(CC(N)=O)C2SC(=O)N(Cc3ccccc3)C2=O)cc1 (configuration not stated)	63*	-11	41
COc1ccc(CCNC(=O)c2c(O)c3cccc4c3n(c2=O)CC4)cc1	83*	-26	67*
COc1ccc(S(=O)(=O)N2CCOC2CNC(=O)C(=O)NCCc2c[nH]c3ccccc23)cc1C (configuration not stated)	·	8	·
Cc1nn(Cc2ccc(Cl)cc2)c(C)c1NC(=O)c1cc(-c2ccco2)on1	-43	·	·
Cc1ccc(C)c(N2CCN(C(=O)CNS(=O)(=O)c3cccs3)CC2)c1	·	102	·
S=C(c1ccc(-c2cccc(Cl)c2)o1)N1CCOCC1	85*	-22	1
Fc1ccc(-n2[nH]nnc2=S)cc1N1CCCC1	63*	-5	-6
COC(=O)/C(=C(/F)SCC(C)=O)C(F)(F)F	·	13	·
CCOc1cc(/C=N/n2cnnc2)ccc1O	-4	7	·
N#Cc1c(N)nc(SCC(=O)NC2CCCCC2)c(C#N)c1-c1ccc(Cl)cc1	82*	12	59*
Cc1csc(NC(=O)CCc2ccc(S(=O)(=O)N3CCOCC3)cc2)n1	·	-12	·
CNC(=O)CN(c1ccc(F)cc1)S(=O)(=O)c1cc(C)ccc1OC	·	3	·
CCOC(=O)CCc1c(C)nc(SCC(=O)O)c(C#N)c1C	70*	-16	12
CC(=O)Nc1sc(NC(=O)c2ccc(C)cc2)nc1-c1cccs1	·	-9	·
CC(C)c1cc(C(=O)N2CCN(C(c3ccccc3)c3ccccc3)CC2)no1	74*	·	50
O=C1c2sc3nc4ccccc4n3c2C(=O)N1c1ccccc1Cl	85*	13	72*
CC(C)(C)NC(=O)Cc1ccc(S(=O)(=O)N2CCCC2)s1	·	-7	·
Cc1cc(=O)[nH]c2c(C)c(Cl)ccc12	-96	-10	·
Cc1nn(CCc2nc(-c3ccco3)cs2)c2[nH]c(=O)cc(C(F)(F)F)c12	88*	1	69*
COc1ccc(C2/C=C\CN(Cc3ccc(N(C)C)cc3)CC(=O)N2Cc2ccc(F)cc2)cc1 (configuration not stated)	·	23	·
CCOc1ccc(C2C(C#N)=C(N)SC(N)=C2C#N)c(OCC)c1	72*	4	19
SMILES	HIV RNase H inh-1	RmlC RmlD mix	HIV RNase H inh-2
Cc1ccc(-c2csc(NC(=O)c3cccc(N4C(=O)CCC4=O)c3)n2)o1	57*	-6	24
COc1ccc(C2=NO[C@@H]3C(=O)N(c4ccc(C)cc4C)C(=O)[C@H]23)cc1OC	54*	-10	-7
CNC(=O)c1cc2cc(OC)ccc2oc1=O	·	0	·
O=C(NCc1ccccn1)c1c(O)c2cccc3c2n(c1=O)CC3	4	·	·
COC(=O)c1ccc2nc(C3CCCCC3)c3c(c2c1)CCC3	·	2	·
CCCCOC(=O)CSc1nc(N)c(C#N)c(-c2ccc(OCC)cc2)c1C#N	-10	-7	·
COc1ccc2ccccc2c1C1CC(=O)N2CN(C3CCCCC3)CSC2=C1C#N (configuration not stated)	82*	-8	60*
COc1ccc(OC)c(NC(=O)c2ccccc2OC(C)=O)c1	·	-9	·
CC[C@@H](C)CN1C(=O)N[C@@H](c2ccccc2)C(C(C)=O)=C1C	·	17	·
Cn1c(/C=N/c2nc3ccccc3[nH]2)nc2ccccc21	3	12	·
C=CCNc1nc(C2(C)CC3(CC(C)(C)OC3=O)C(=O)O2)cs1 (configuration not stated)	57*	3	24
O=c1c2cc(N3CCOCC3)ccc2[nH]c(=S)n1Cc1cccc(Cl)c1	·	-21	·
Cc1nnc(NC(=O)NC(C)N2C(=O)C3C4C=CC(C4)C3C2=O)s1 (configuration not stated)	55*	7	-1
Cc1cc(C(=O)N2CCOCC2)n(-c2ccccc2)n1	-7	10	·
Cc1ccc(S(=O)(=O)n2ccc(=O)[nH]2)cc1	·	4	·
CCOC(=O)Cc1csc(NC(=O)CSc2nc(N)c3c(C)c(C)sc3n2)n1	·	6	·
CCOC(=O)Cc1csc(-n2sc3ccccc3c2=O)n1	97*	0	67*
Cc1ccccc1Nc1nnc(SCC(=O)NC(=O)NCc2ccco2)s1	67*	·	20
CC(=O)OC1COC(N2CCc3cc(Br)c([N+](=O)[O-])cc32)C(OC(C)=O)C1OC(C)=O (configuration not stated)	·	7	·
